Measured values reported in PMC5540273 (PLoS ONE, 2017).

What was measured:
Conditions in all cases: concentration: 1 μM, replicates: in singlicate; n = 1
CDC2L2 = system: CDC2L2
CDC2L5 = system: T1, CDC2L5
T1 construct: gene CDK13

CDK11 = system: T2, CDK11
T2 construct: gene CDK19

CDK2 = system: CDK2
CDK3 = system: CDK3
CDK4-cyclinD1 = system: CDK4-cyclinD1
CDK4-cyclinD3 = system: CDK4-cyclinD3
CDK4 = system: CDK4
CDK5 = system: CDK5
CDK7 = system: CDK7
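Also: KINOMEscan kinase panel screen.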

COc1ccc(-c2coc3ccc(-c4nnc(SCc5ccc(OC)c(C(F)(F)F)c5)o4)cc23)cc1
%Inh (CDC2L2): 17%
%Inh (CDC2L5): 0%
%Inh (CDK11): 57%
%Inh (CDK2): 1%
%Inh (CDK3): 0%
%Inh (CDK4-cyclinD1): 2%
%Inh (CDK4-cyclinD3): 0%
%Inh (CDK4): 0%
%Inh (CDK5): 14%
%Inh (CDK7): 0%

CSc1cccc2c(-c3ccncn3)c(-c3ccc(F)cc3)nn12 [GW514786]
%Inh (CDC2L2): 17%
%Inh (CDC2L5): 0%
%Inh (CDK11): 8%
%Inh (CDK2): 11%
%Inh (CDK3): 9%
%Inh (CDK4-cyclinD1): 13%
%Inh (CDK4-cyclinD3): 0%
%Inh (CDK4): 15%
%Inh (CDK5): 0%
%Inh (CDK7): 2%

O=C(Nc1cccc(-c2nn3ccccc3c2-c2ccnc(Nc3cccc(C(F)(F)F)c3)n2)c1)c1c(F)cccc1F [GSK292658]
%Inh (CDC2L2): 0%
%Inh (CDC2L5): 99.3%
%Inh (CDK11): 0%
%Inh (CDK2): 0%
%Inh (CDK3): 1%
%Inh (CDK4-cyclinD1): 0%
%Inh (CDK4-cyclinD3): 0%
%Inh (CDK4): 0%
%Inh (CDK5): 0%
%Inh (CDK7): 6%

CN1CCN(Cc2cccc(-c3ccc4c(Nc5ccc(Oc6ccccc6)cc5)ccnc4c3)c2)CC1 [GW578342]
%Inh (CDC2L2): 16%
%Inh (CDC2L5): 0%
%Inh (CDK11): 0%
%Inh (CDK2): 0%
%Inh (CDK3): 2%
%Inh (CDK4-cyclinD1): 0%
%Inh (CDK4-cyclinD3): 0%
%Inh (CDK4): 34%
%Inh (CDK5): 0%
%Inh (CDK7): 5%

COc1cccc(NC(=O)NC2CCN(c3ccnc(Nc4cc(OC)c(OC)c(OC)c4)n3)C2)c1 (stereo not shown) [GSK1379763]
%Inh (CDC2L2): 10%
%Inh (CDC2L5): 0%
%Inh (CDK11): 5%
%Inh (CDK2): 0%
%Inh (CDK3): 21%
%Inh (CDK4-cyclinD1): 0%
%Inh (CDK4-cyclinD3): 0%
%Inh (CDK4): 0%
%Inh (CDK5): 0%
%Inh (CDK7): 0%

c1ccc(-c2n[nH]cc2Nc2ccnc3ccccc23)nc1 [GW694077]
%Inh (CDC2L2): 6%
%Inh (CDC2L5): 0%
%Inh (CDK11): 6%
%Inh (CDK2): 0%
%Inh (CDK3): 7%
%Inh (CDK4-cyclinD1): 58%
%Inh (CDK4-cyclinD3): 46%
%Inh (CDK4): 37%
%Inh (CDK5): 0%
%Inh (CDK7): 47%

CC(C)(C)c1ccc2nccc(Nc3cccc(O)c3)c2c1 [GW856795]
%Inh (CDC2L2): 0%
%Inh (CDC2L5): 36%
%Inh (CDK11): 17%
%Inh (CDK2): 0%
%Inh (CDK3): 0%
%Inh (CDK4-cyclinD1): 55%
%Inh (CDK4-cyclinD3): 0%
%Inh (CDK4): 32%
%Inh (CDK5): 0%
%Inh (CDK7): 1%

COC(=O)Nc1nc2cc(Oc3ccc(NC(=O)Nc4cc(C(F)(F)F)ccc4F)cn3)ccc2[nH]1.Cl.Cl [GW681170]
%Inh (CDC2L2): 18%
%Inh (CDC2L5): 69%
%Inh (CDK11): 98.1%
%Inh (CDK2): 16%
%Inh (CDK3): 7%
%Inh (CDK4-cyclinD1): 7%
%Inh (CDK4-cyclinD3): 0%
%Inh (CDK4): 50%
%Inh (CDK5): 0%
%Inh (CDK7): 94.1%

Cc1ccc(F)c(C(=O)Nc2cccc(-c3nn4ccccc4c3-c3ccnc(Nc4cccc(F)c4)n3)c2)c1F [GSK361061]
%Inh (CDC2L2): 23%
%Inh (CDC2L5): 0%
%Inh (CDK11): 14%
%Inh (CDK2): 11%
%Inh (CDK3): 17%
%Inh (CDK4-cyclinD1): 0%
%Inh (CDK4-cyclinD3): 0%
%Inh (CDK4): 3%
%Inh (CDK5): 4%
%Inh (CDK7): 0%

COc1cccc(-c2ccc3c(NC(=O)C4CC4)n[nH]c3n2)c1 [SB-710903]
%Inh (CDC2L2): 1%
%Inh (CDC2L5): 0%
%Inh (CDK11): 0%
%Inh (CDK2): 33%
%Inh (CDK3): 41%
%Inh (CDK4-cyclinD1): 61%
%Inh (CDK4-cyclinD3): 15%
%Inh (CDK4): 52%
%Inh (CDK5): 0%
%Inh (CDK7): 0%
